Compound activity: PubChem, The Scripps Research Institute Molecular Screening Center
DAX1 inh-1 = DAX1 (NR0B1) inhibitors on StAR promoter, primary screen, cell-based, luminescence, SF-1 (NR5A1), full-length DAX-1 | HEK293T StAR-luciferase reporter, SF-1/DAX-1 repression relief | inhibition, % at 6.8 µM | 370,000 compounds, 1.1% hits;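 active means inhibition above the mean over all tested compounds plus 3 SD, cut at about 3.6% in these data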;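 further: 0% = DAX-1 cells with DMSO and 100% = cells lacking DAX-1 with DMSO; higher inhibition means more luminescence from relief of DAX-1 repression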
hcDAF12 agonist = H. contortus DAF-12 nuclear receptor activators, primary screen, cell-based, luminescence, HEK293, lit1-tk-luc reporter | HEK293 hcDAF-12 lit1-tk-luc reporter; 0% DMSO, 100% Δ7-dafachronic acid | activation, % at 6.8 µM | 370,000 compounds, 1.4% hits;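 active means activation above the mean of all tested compounds plus 3 SD, cut at about 5.5% in these data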;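 further: 100% = response to 3 µM Δ7-dafachronic acid high control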
ssDAF12 agonist = S. stercoralis DAF-12 nuclear receptor activators, primary screen, cell-based, luminescence, HEK293, GRIP1 co-expression, lit1-tk-luc. Nuclear hormone receptor DAF-12 (Strongyloides stercoralis). HEK293 ssDAF-12/GRIP1 lit1-tk-luc reporter; % of 3 µM dafachronic acid response. activation, % at 6.8 µM. 370,000 compounds, 1% hits. AID 652126, 2013;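 active means activation above the mean over all tested compounds plus 3 SD, cut at about 0.9% in these data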;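 further: 0% = DMSO-only wells and 100% = 3 µM delta7-dafachronic acid wells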
DAX1 inh-2 = DAX1 (NR0B1) inhibitors, primary screen, cell-based, HEK293, Gal4-DAX1, luciferase luminescence; HEK293 Gal4-DAX1 luciferase reporter; inhibition, % at 6.75 µM; 340,000 compounds, 0.99% hits;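 active means inhibition above the mean over all tested compounds plus 3 SD, cut at about 4.2% in these data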;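 further: 0% = DAX1-transfected cells with DMSO and 100% = empty-vector control cells with DMSO; inhibition shows as a rise in luminescence from relieved DAX1 repression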
Target sequence (P51843 207-470 limits assumed): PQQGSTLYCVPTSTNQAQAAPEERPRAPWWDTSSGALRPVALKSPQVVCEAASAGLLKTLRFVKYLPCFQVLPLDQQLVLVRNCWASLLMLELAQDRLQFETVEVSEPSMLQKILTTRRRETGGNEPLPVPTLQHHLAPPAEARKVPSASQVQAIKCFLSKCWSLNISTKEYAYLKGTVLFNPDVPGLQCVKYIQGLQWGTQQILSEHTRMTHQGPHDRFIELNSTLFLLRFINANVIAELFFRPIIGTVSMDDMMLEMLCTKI
hgDAF12 agonist = H. glycines DAF-12 receptor agonists, primary screen, cell-based, luminescence, HEK293, GAL4 fusion, UAS-luciferase; 370,000 compounds, 1.8% hits; activation, % at 6.8 µM; HEK293 GAL4-hgDAF12 UAS-luciferase reporter, agonist luminescence; normalized to butyrate control;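 active means activation above a cutoff set at the mean of all screened compounds plus 3 SD, cut at about 10% in these data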;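 further: 0% = DMSO wells and 100% = sodium butyrate wells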
* hit, by the source's call; x = no result given. In the library only some 4.1% were active in any assay of this set; here they are far more common.

SMILES	DAX1 inh-1	hcDAF12 agonist	ssDAF12 agonist	DAX1 inh-2	hgDAF12 agonist
COc1cc(-c2nc3ccccc3c(=O)n2N)cc(OC)c1OC	-1	-1	5.7*	-2	3
C[C@@H]1CCN(C2CC2)S(=O)(=O)c2c(cccc2N2CCC[C@H]2C)O1	-1	-2	-1	x	-2
C[C@@H]1ON(C)[C@H]2C[C@H]3c4cc(-c5ccccc5)ccc4CCN3C[C@@H]12	0	0	0	x	0
O=C(COc1ccccc1)NNc1nc2ccccc2s1	-2	-3	-2	6.5*	-9
O=C(NCCc1c[nH]c2ccccc12)OCc1cn(Cc2ccc(C(F)(F)F)cc2)nn1	0	-3	-1	x	-7
COc1ccc(/C=C2\SC(=O)N(CC(=O)Nc3ccc(O)cc3)C2=O)cc1OC	0	-2	-1	0	-3
C[C@@H](N)C(=O)Nc1ccc(Cl)cc1C(=O)c1ccc[nH]1	x	-3	-2	x	-2
O=C(C1CCCN1C(=O)c1cccs1)N1CCc2ccccc21 (stereo unspecified)	0	6.0*	0	-1	1
COC(=O)C1CN(CCO)CCS(=O)(=O)N1Cc1cn(Cc2ccc(C)cc2)nn1 (stereo unspecified)	-1	-1	-1	x	1
COc1cccc(NC(=O)c2cccs2)c1	1	5	-1	-1	13*
Cn1c(NNC(=O)CCC2CCCCC2)cc(=O)n(C)c1=O	-1	0	-1	1	2
Cc1ccc2nc(NC(=O)C3CCCN(S(=O)(=O)c4cnc[nH]4)C3)sc2c1 (stereo unspecified)	3	3	-1	6.3*	8
Cc1ccc2c(c1)C1CS(=O)(=O)N(CC(C)C)CN1C2 (stereo unspecified)	0	-2	-1	x	0
O=C(Nc1cccc(Cl)c1)OCCOc1ccccc1	0	1	-1	6.0*	4
O=C(O)c1cc2c(cn1)[nH]c1ccccc12	0	6.3*	0	2	1
CC(C)c1cccc(C(C)C)c1NC(=S)Nc1cccc(Cl)c1	0	-1	-1	5.7*	2
NS(=O)(=O)c1ccc(NC(=O)CN2C(=O)C3C4C=CC(C4)C3C2=O)cc1 (stereo unspecified)	1	-1	-1	5.5*	-1
O=C(/C=C/c1ccccc1)Nc1ccc(Br)cn1	-1	1	1	2	13*
Cc1ccc(CC(=O)c2ccc(Cl)cc2)cc1	0	3	-1	1	1
CC1(C)Cc2nc3sc(C(=O)NCCCO)c(N)c3cc2CS1	1	1	-1	5.0*	7
COc1cccc(C2NC(=S)N(Cc3ccccc3)C(C)=C2C(C)=O)c1 (stereo unspecified)	0	0	-2	x	-2
CC(C)(C)c1ccc(COC(=O)Nc2ccc(F)cc2)cc1	0	0	-1	-1	3
CN1CCCC1CCSc1ncccc1-c1nc2ccccc2[nH]1 (stereo unspecified)	1	-1	-1	x	4
C[C@@H]1CN([C@H](C)CO)C(=O)c2ccccc2-c2ccccc2CO[C@@H]1CN(C)C(=O)Nc1ccccc1	0	-1	-1	x	0
C#CCn1c2ccccc2c(=O)n1C(C)CBr (stereo unspecified)	2	1	1.1*	x	4
O=C1OC(c2ccccc2)=C/C1=C/N1CCOCC1	0	-1	0	0	-1
COc1cc(C=O)ccc1OCc1ccc(Cl)nc1	1	0	-1	2	11*
Cc1ccc2c(c1)N(CCCC(=O)N(C)Cc1ccccc1Cl)C(=O)CO2	-1	-3	-1	x	-2
